The results in this text go back to PubChem BioAssay AID686978 (National Center for Advancing Translational Sciences (NCATS), 2013).

In all, about 420,000 compounds went through this assay and about 64,000 (15%) were called active. Roughly 27% stayed inconclusive and do not appear here. The list is a sample of the results. Unmarked numbers belong to inactive results. The call rests on the fitted dose curve; in most records, active means well fitted inhibition curve with a large enough effect; inconclusive means small, poorly fitted or top-dose-only effect; inactive means flat fitted curve, though single readings scatter.
On the % scale 0 is the no-effect control and ±100 the full control effect; potency means the concentration at half of the fitted maximal effect.

The experiment in a line: qHTS for Inhibitors of human tyrosyl-DNA phosphodiesterase 1 (TDP1): qHTS in cells in absence of CPT. Further: nearly all actives have a fitted effect of over 55% in size. To be noted: DT40 Tdp1-/- hTDP1 cells, no CPT, ATP luminescence, 48 h; activity change, negative = growth inhibition: at 46.2 µM (top of the series). In short, it runs like this:
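Readout: luminescence from CellTiter-Glo after 30 min in the dark at RT. Cells: DT40 Tdp1-/- with stable hTDP1, 400/well. Exposure: compounds alone, ≥48 hr, 37 °C.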
With `Cc1ccn(CC(=O)N2N=C(C(F)F)CC2(O)C(F)F)n1` (stereo unspecified), the “activity change, negative = growth inhibition” value was -0.589%.
Regarding `COc1ccc(CN2CCC(c3nc4ccc(Cl)cc4[nH]3)CC2)cc1`, the Potency was 20.6 µM (active).
Consider `CCc1cccc(CC)c1NC(=O)Cn1c(=O)c(-c2cc(C)ccc2NC(C)=O)nc2ccccc21`, for which the “activity change, negative = growth inhibition” value is 1.16%.
Consider `O=C(NC1CCCC1)c1ccc(Br)s1`, for which the “activity change, negative = growth inhibition” value is -11.5%.
The same measure, in the same setting: in the case of `CC1C(c2ccccc2)=[N+]([O-])C2(CCCC2)N1O` (stereo unspecified) it was -1.92%.
As to `O=C1/C(=C\Nc2ccccc2)CCN1c1ncccn1`, the “activity change, negative = growth inhibition” value is -14%.
On the same count and under the same terms, under `Cc1cc(OC(C)C(=O)Nc2sc3c(c2C(N)=O)CCCC3)ccc1Cl` (stereo unspecified) stands -23.9%; under `Cc1nc2sc(C(c3ccco3)N3CCOCC3)c(O)n2n1` (stereo unspecified), -7.01%.
The same measure, in the same setting: in the case of `O=C(Nn1c(-c2ccc(Cl)cc2)nc2ccccc2c1=O)c1cccnc1Cl` it was 2.46%; in that of `Cc1ccc(S(=O)(=O)n2cccc2CO)cc1`, -3.56%; in that of `COCCNC(=O)c1ccccc1-c1nc(-c2ccccc2Cl)no1`, -25.9%.
For the molecule `COC(=O)CSc1snnc1-c1ccc(Cl)c(Cl)c1`, the “activity change, negative = growth inhibition” value was 1.97%.
For the molecule `Cc1ccccc1NC(=O)COc1cccc2c1CCNC2=O`, the “activity change, negative = growth inhibition” value is -29.1%.
In the case of `O=C(NC1CCC(O)CC1)c1ccccc1OCc1ccc(F)cc1` (stereo unspecified), the “activity change, negative = growth inhibition” value was 9.54%.
As for `CCN(CC)CCCC(C)Nc1ccnc2cc(Cl)ccc12` (stereo unspecified), the Potency is 0.794 µM (active).
For the molecule `CCOC(=O)c1c(NC(=O)c2cc(-c3ccc(Cl)cc3)on2)sc2c1CCCC2`, the “activity change, negative = growth inhibition” value is -4.88%.
Consider `O=[N+]([O-])c1cccc(C=NN=Cc2ccccc2O)c1`, for which the “activity change, negative = growth inhibition” value was -0.122%.
On to `COCC(C)n1c(SCc2ccc(C(=O)OC)o2)nc2ccccc2c1=O` (stereo unspecified), for which the Potency is 8.2 µM (active).
Consider `COc1ccccc1CC(=O)NCCc1c[nH]c2ccccc12`, for which the “activity change, negative = growth inhibition” value was -9.13%.
With `COc1cc(C(=O)NC(=S)NCc2ccco2)cc(OC)c1OC`, the Potency is 20.6 µM (active).
As for `Cc1cccc2c1-c1sc(C(=O)NCCCN3CCc4ccccc4C3)cc1CO2`, the Potency was 20.6 µM (active).
With `Cc1ccc(N2C(=O)CC(NCc3ccc4c(c3)OCO4)C2=O)cc1Cl` (stereo unspecified), the “activity change, negative = growth inhibition” value was -4.98%.
Regarding `COC(=O)c1ccc(COc2ccc(/C=N/NC(=O)C(=O)Nc3ccc(OC)cc3)cc2OC)o1`, the “activity change, negative = growth inhibition” value is -23.3%.
Same read-out and setting: in the case of `C=CCOC(=O)C1=C(C)N=C2SCCC(=O)N2C1/C=C/c1ccccc1OC` (stereo unspecified) it was -1.5%; in that of `Cc1ccc(NC(=S)NC(=O)/C=C/c2ccc(Cl)cc2)cc1`, -25.3%.
On to `COc1ccc(CCNC(=O)Nc2ccc3c(c2)c(=O)n(C)n3C)cc1OC`, for which the “activity change, negative = growth inhibition” value is -3.91%.
For `O=C(Cc1c(F)cccc1Cl)N1CCN(C(=O)c2ccco2)CC1`, the “activity change, negative = growth inhibition” value is -11.5%.
In the case of `COc1ccc(C(=O)Nc2cccc(S(C)(=O)=O)c2)cc1`, the Potency was 23.1 µM (active).
Regarding `CN(CCc1ccccn1)C(=O)c1ccc(OC2CCN(CCc3ccccc3)CC2)cc1`, the “activity change, negative = growth inhibition” value was -27%.
For `CC(=O)N1CCc2c(sc(NC(=O)CCS(=O)(=O)c3ccccc3)c2C#N)C1`, the Potency is 14.6 µM (active).
In the case of `O=C(COC(=O)c1ncc(Cl)c(Cl)c1Cl)NNC(=O)c1ccccc1`, the “activity change, negative = growth inhibition” value was -13.8%.
